Compound activity as filed in PubChem BioAssay.
JMJD2A Tudor inh = blocks the human JMJD2A Tudor domain; actives 4.4% (n = 390,000); O75164; AlphaScreen JMJD2A-Tudor / H3K4me3 peptide binding; Potency, µM (series often up to 114 µM), for inactives: at the top dose activity change, negative = inhibition, actives largely listed as inhibitors; also: % is scaled to controls: 0 for no effect and ±100 for the full control effect; nearly all actives have a fitted effect of over 50% in size
BAZ2B block = blocks human BAZ2B; Q9UIF8; AlphaScreen BAZ2B-H3K14Ac peptide displacement; actives 4.4% (n = 360,000); Potency, µM (highest dose often 114 µM), without a hit: at the top dose activity change, negative = inhibition, hits mostly inhibitors; also: % is scaled to controls: 0 for no effect and ±100 for the full control effect; nearly all actives have a fitted effect of over 60% in size
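AlphaScreen displacement of biotin-H3(5-23)K14Ac peptide (50 nM final) from BAZ2B (50 nM final) in PBS pH 7.4, 0.01% Tween-20; complex preformed 30 min RT, then compounds (top 110 uM) 30 min RT, beads 20 min dark.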
G9a inh = inhibitors of human histone lysine methyltransferase G9a | Q96KQ7 | AID 504332 | actives 8.8% (n = 350,000) | G9a H3K9 monomethylation, AlphaScreen, 2 h | Potency, µM (highest dose often 102 µM), for the others: at the highest dose activity, negative = inhibition, actives largely listed as inhibitors; also: % is scaled to controls: 0 for no effect and ±100 for the full control effect; nearly all actives have a fitted effect of over 75% in size
Target sequence (Q96KQ7 913-1193 limits assumed): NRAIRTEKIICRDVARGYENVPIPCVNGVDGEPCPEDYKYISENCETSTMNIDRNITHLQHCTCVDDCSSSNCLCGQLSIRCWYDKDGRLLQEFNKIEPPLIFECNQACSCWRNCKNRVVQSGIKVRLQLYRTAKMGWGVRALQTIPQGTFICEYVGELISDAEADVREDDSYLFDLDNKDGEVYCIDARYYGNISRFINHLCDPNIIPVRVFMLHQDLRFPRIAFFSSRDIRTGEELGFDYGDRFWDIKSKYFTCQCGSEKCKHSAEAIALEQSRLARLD
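Using a bead-based AlphaScreen, monomethylated H3K9 product from 2 h room-temperature reactions (G9a 20 nM, peptide 500 nM, SAM 20 uM) was detected with 0.5 ug/mL rabbit anti-H3K9me1 antibody.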
HP1b chromo inh = HP1-beta chromodomain-methylated histone interaction inhibition; AlphaScreen HP1-beta / biotin-H3K9me3 peptide binding; Potency, µM (top dose mostly 114 µM), for inactives: at the top dose activity change, negative = inhibition, actives largely listed as inhibitors; actives 0.56% (n = 390,000); also: nearly all actives have a fitted effect of over 70% in size
Target sequence (P83916 whole entry, looked up): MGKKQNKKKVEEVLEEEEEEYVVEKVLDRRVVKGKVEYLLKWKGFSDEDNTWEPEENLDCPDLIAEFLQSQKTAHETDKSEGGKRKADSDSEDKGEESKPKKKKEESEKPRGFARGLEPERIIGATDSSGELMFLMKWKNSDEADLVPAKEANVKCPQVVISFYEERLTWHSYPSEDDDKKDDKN
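HP1-beta protein (50 nM final) preincubated 30 min at room temperature with biotinylated H3(1-18)K9me3 peptide (50 nM) in PBS pH 7.4, 0.01% Tween-20, then compound added for 30 min. AlphaScreen streptavidin donor/nickel chelate acceptor beads (10 ug/mL final), 30 min dark, luminescence read.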
Sfp inh = inhibitors of Bacillus subtilis Sfp phosphopantetheinyl transferase; Q9F4F7; Biochemical Sfp PPTase activity, qHTS; Potency, µM, inactives show largest response in the series, negative = inhibition, most hits filed as inhibitors; actives 3.5% (n = 310,000); AID 1490;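 also: the enzyme is Sfp with the accession as filed and its product quenches rhodamine fluorescence; 0% = enzyme reaction without inhibitor and -100% = no enzyme wells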
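Sfp 15 nM + cpd, 15 min RT; start w/ rhodamine-CoA 5 uM, BHQ-2-YbbR 12.5 uM (final); 50 mM Hepes pH 7.6, 10 mM MgCl2, 0.01% NP-40, 0.01% BSA; read 525/598 nm at 0 and 30 min.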
The depositor's hits bear a star; ? = inconclusive; nt = not tested or not shown; ! = a repeat was not active; [ ] = another dose, or the depositor's remark. Only some compounds are listed: those with a hit (about 12% of all), similar ones and a draw of the others. Calls follow the shape of the dose curve; as a rule, active = well fitted curve in the direction sought with a large enough effect; inconclusive = small, poorly fitted or top-dose-only effect, or another doubt; inactive = no such curve, though single readings can be large; an effect the other way counts as inactive or inconclusive. Potency is read from the fitted curve at half-maximal effect.

SMILES | JMJD2A Tudor inh | BAZ2B block | G9a inh | HP1b chromo inh | Sfp inh
COC(=O)CSCc1nc2ccccc2[nH]c1=O | -23% | -20% | 20µM* | 21% | -29%
CCN(CC)c1ccc(N)cc1S(=O)(=O)Nc1ccccc1OC | ? | ? | 2.5µM* | 11µM* | 11µM*
CCOC(=O)C1CCCN(Cc2ccc(OCc3ccccc3)cc2)C1 (stereo not given) | ? | 38% | nt | ? | -9%
C=CCOc1cccc(CNc2ccc3[nH]c(=O)[nH]c3c2)c1 | ? | ? | 20µM* | -25% | -14%
CCc1ccccc1N(C)S(=O)(=O)c1ccc2[nH]cc(C(=O)NCCOC)c(=O)c2c1 | -3% | 2% | -21%[59 µM] | 37% | nt
Cc1ccc2c(c1)c(C1=NC(=S)NC1=O)c(O)n2C | -16% | -3% | 40µM* | 8% | 40µM*
Cc1cccc(C)c1NC(=O)CCC(=O)N1Cc2ccccc2Oc2ncccc21 | -13% | 2%[57.1 µM] | -16%[59 µM] | 3% | nt
CCN(CC)CCCNc1nc(SC)nc2sc3c(c12)CCN(C)C3 | nt | -12% | ? | nt | -1%
CCCCC1=CC2=CC(=O)C(C)(OC(=O)CC)C(=O)C2=CN1CCCN(CC)CC (stereo not given) | nt | nt | nt | nt | 7%
Cn1c(N2CCOCC2)nc(-c2ccccc2)c1-c1ccccc1 | -31% | ? | 50µM* | -12% | 1%
COc1cccc2sc(N3CCN(C(=O)c4ccc([N+](=O)[O-])o4)CC3)nc12 | -29% | -9% | -41% | 11% | nt
O=C(NCCCOc1cccc(CN2CCCCC2)c1)c1ccc(Cl)c(Cl)c1 | 3.5µM* | ? | 10µM* | ? | -5%
Cc1ccccc1NC(=O)CN1C(=S)NC(C)(C)CC1C (stereo not given) | -3% | 4% | 18µM* | -9% | -3%
N/C(=N\OS(=O)(=O)c1ccc(Br)cc1)c1ccncc1 | -27% | 2% | 40µM* | -38% | 17%
COc1ccc(-n2nc3cc(N)c(Br)cc3n2)cc1 | -17% | -3% | 17%[0.501 µM] | -2% | -6%
S=C1NC=NC2N=CNC12 (stereo not given) | nt | nt | 22µM* | nt | 14µM*
Cc1ccc(Nc2c(-c3cccs3)nc3nc(C)cc(C)n23)cc1 | -24% | -34% | -3%[59 µM] | 4% | nt
COc1ccc(N(C(=O)c2ccccc2C)S(=O)(=O)c2ccc3c(c2)n(C)c(=O)n3C)cc1 | -10% | 0%[57.1 µM] | 7%[59 µM] | 22% | nt
O=S(=O)(c1ccccc1)c1nc(-c2ccco2)oc1NCCN1CCOCC1 | 1% | -31% | ? | 36% | ?
CC(=O)N=c1c(C#N)cc2c(=O)n3cccc(C)c3nc2n1Cc1ccco1 | -17% | -37% | ? | 40% | -21%
OC(CNCCc1ccccc1)COc1ccc(OCC(O)CNCCc2ccccc2)cc1 (stereo not given) | ? | -22% | nt | 12% | -4%
Cc1ccc([C@@H]2[C@@H]3C(=O)N(C)C(=O)[C@@H]3[C@]3(C)C(=O)N(Cc4ccccc4)CC(=O)N23)o1 | -7% | 18% | nt | 64% | -11%
O=c1c2ccccc2c(/C=N/n2cnnc2)c(O)n1-c1ccccc1F | ? | ? | 71µM* | 27% | -8%
NC(=O)c1c(NC(=O)c2cnccn2)sc2c1CCCC2 | -8%[11.4 µM] | -23% | 8.9µM* | 25% | 40µM*
CC(=O)C1=C(O)C(=O)N(c2ccc(Br)cn2)C1c1ccccc1[N+](=O)[O-] (stereo not given) | -22% | -30% | 40µM* | 41% | -27%
SMILES | JMJD2A Tudor inh | BAZ2B block | G9a inh | HP1b chromo inh | Sfp inh
COc1ccc(C(=O)Nc2ccc(S(=O)(=O)N3CCCCC3)cc2)cc1OC | 79µM* | -10% | -11%[59 µM] | ? | 4%
O=C(Nc1cccc(/C=C/c2ccccn2)c1)c1ccc(-n2cncn2)c([N+](=O)[O-])c1 | ? | -33% | 35µM* | -2% | nt
CCN1CCN(C(=O)CN(CC)S(=O)(=O)c2ccc(F)cc2)CC1 | -1% | -13% | 17% | 22% | 3%
Cc1cc(C)nc(NS(=O)(=O)c2ccc(NC(=O)Cn3c(=O)oc4ccccc43)cc2)n1 | -3% | 7% | 79µM* | 43% | -18%
N#Cc1c(NCCCO)nc(NCc2ccccc2)c2c1CCN(Cc1ccccc1)C2 | 56µM* | 32µM* | 40µM* | ? | -26%
CC(C)Nc1nc(-c2ccccn2)nc(-c2ccccc2)c1C#N | -14% | -5% | 5% | 2% | 14%
CC1CC(C)(C)NC(=S)N1CC(=O)NCc1ccc(Cl)cc1 (stereo not given) | -14% | -4% | 28µM* | 11% | -7%
C/C(=N\NC(=O)c1cccnc1)c1nnn(-c2nonc2N)c1C | -17% | -11% | 50µM* | 75% | 6%
CCn1c(N2CCN(CC(=O)c3c[nH]c4ccccc34)CC2)nc2c1c(=O)[nH]c(=O)n2C | -9% | 18% | 40µM* | 38% | -10%
COc1ccc(NC(=S)NC(=O)/C=C/c2ccco2)cc1 | -15% | ? | 22µM* | 3% | 6%
CCN1CCCc2cc(CN(CCN3CCOCC3)C(=S)Nc3cc(F)cc(F)c3)ccc21 | 35µM* | 10µM* | 16µM* | ? | 12%
Cc1ccc(CNC(C)(C)CO)cc1 | -10% | -14% | ? | 29% | -6%
CCN1CCN(c2ccc(S(=O)(=O)N3CCCCC3)cc2NC(=O)c2ccccc2)CC1 | -15% | -11% | 10µM* | 21% | nt
Oc1c(N=NC(=S)Nc2ccccc2F)c2ccccc2n1Cc1ccccc1 | ? | ? | 18µM* | ? | 6%
Cc1cc(-c2ccccc2N)n[nH]1 | -12% | ? | 50µM* | 19% | 4%
O=C(Nc1ccc2oc(=O)ccc2c1)c1ccc(-c2cccc([N+](=O)[O-])c2)o1 | -32% | 35µM* | ? | -1% | 1%
COc1ccc(C(=O)NC(=S)Nc2cccnc2)cc1OC | -14% | -34% | 50µM* | 13% | -22%
CC(C)CCOCC(O)CCC(=O)NNC(=S)Nc1ccccc1 (stereo not given) | -11% | -2% | 28µM* | 24% | 5%
Cc1ccc(OCC(O)CNCc2ccccc2)cc1C (stereo not given) | -18% | -1% | 8%[59 µM] | 9% | 11%
CC(=O)Nc1cccc(NC(=O)CSc2nnnn2-c2ccc3c(c2)OCO3)c1 | nt | -19% | ? | nt | 13%
CCOc1cc(C2C(C#N)=C(N)Oc3n[nH]c(-c4ccncc4)c32)cc([N+](=O)[O-])c1O (stereo not given) | -27% | nt | -23% | 13% | 79µM*
CCOC(=O)Nc1cccc(OCC(=O)Nc2ccc3c(c2)CCC3)c1 | -4% | nt | nt | 35% | nt
CCN1C(=O)[C@H]2[C@H]3CN=C(SCc4ccc(C(=O)OC)cc4)N3[C@@](C)(C(=O)OC)[C@H]2C1=O | -19% | nt | nt | 30% | nt
COc1cccc(CN2C(=O)c3ccccc3Sc3ccc(C(=O)NCc4ccccc4)cc32)c1 | -6% | nt | -1%[59 µM] | 28% | nt
COC(=O)[C@@H]1CC[C@H](C)[C@@H](c2ccc(C)cc2)N1C(=O)c1ccc(/C=N\O[C@@H](C)c2cn([C@H]3COC[C@H]3O)nn2)cc1 | nt | nt | nt | nt | -15%
CN1CCN(C2=C(Cl)C(=O)N(c3ccc(Cl)c(Cl)c3)C2=O)CC1 | 22µM* | ? | 32µM* | 42% | 4%
Cc1cc(C)c(C)c(OCCCOc2cccc3cccnc23)c1 | -7% | 1% | -25%[59 µM] | 24% | 71µM*
